# Source: PubChem (several laboratories)
# tim10-1 inh = growth inhibitors of tim10-1 mutant yeast | inhibition, % at 20 µM | 330,000 tested, 2.2% active | S. cerevisiae tim10-1 ts strain growth, BacTiter-Glo, 24 h | AID 463190;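 active = inhibition of at least 40%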;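 note: mutant grown at 25 °C; 0% = DMSO wells with yeast and 100% = wells holding no yeast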
# NALP3 yeast inh = blocks the NALP3 inflammasome reconstituted in yeast | Yeast reconstituted NLRP3/ASC/caspase-1, beta-gal luminescence, 24 h | inhibition, % at 10 µM | 330,000 tested, 0.39% active | AID 2825;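 active = inhibition of 50% or more; inactive = inhibition below 50%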;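 note: plate controls were induced DMSO wells for no effect and uninduced yeast grown without galactose for full effect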
# SKKanGAS inh = inhibitors of SKKanGAS S. pyogenes growth in kanamycin (SK-promoter or general growth effect) | BacTiter-Glo, 6 h | 300,000 tested, 1.3% active | inhibition, % at 7.5 µM;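 active = mean replicate score, as percent of positive control median, at least 50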;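 note: strain carries kanamycin resistance gene driven by streptokinase promoter and grows in 40 µg/ml kanamycin; loss of luminescence reflects streptokinase promoter inhibition or plain growth inhibition; 0% = median of DMSO wells and 100% = positive control at its reference dose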
# tim23-1 inh = inhibits growth of tim23-1 mutant yeast; S. cerevisiae tim23-1 growth, BacTiter-Glo luminescence, 24 h; inhibition, % at 20 µM; 330,000 tested, 1.3% active;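 active = growth inhibition of the mutant yeast at or above 50%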;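 note: temperature-sensitive mutant grown at 25 °C; plate controls were DMSO-treated mutant yeast for no effect and medium wells lacking yeast for full effect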
# TIM10 inh = TIM10 yeast growth inhibition. S. cerevisiae TIM10 strain growth, BacTiter-Glo luminescence, 24 h. inhibition, % at 10 µM. 330,000 tested, 1.4% active. AID 463195;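 active = inhibition of 40% or more at the single tested concentration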;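 note: wild-type TIM10 isogenic control strain grown at permissive 25 °C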
# PfHsp90 set2 = growth inhibition of yeast expressing Plasmodium Hsp90; S. cerevisiae expressing PfHsp90, BacTiter-Glo ATP, 48 h; yeast lacking PDR1 and PDR3 efflux regulators; inhibition, % at 9.4 µM; 310,000 tested, 0.32% active; AID 504621;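 active = every replicate shows inhibition above about 80%, whatever the replicate mean, limit read from the data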;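 note: 0% = DMSO neutral controls and 100% = 20 µM radicicol positive controls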
# tim23-1 confirm = confirmation of tim23-1 mutant yeast growth inhibitors; shares compounds with tim23-1 inh; S. cerevisiae tim23-1 growth, BacTiter-Glo luminescence, 24 h; inhibition, % at 20 µM; 4,400 tested, 83% active; AID 463218;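 active = inhibition above about 39% in either of two replicate wells at 20 µM, limit read from the data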;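 note: temperature-sensitive tim23-1 mutant grown at 25 °C; 0% = DMSO wells with yeast and 100% = medium wells without yeast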
# Numbers without * were called inactive; · = no result shown. Hits are enriched below; roughly 4.6% of the tested compounds scored in any of these assays.
SMILES,tim10-1 inh,NALP3 yeast inh,SKKanGAS inh,tim23-1 inh,TIM10 inh,PfHsp90 set2,tim23-1 confirm
O=C1CN(c2ccc(F)cc2)C(=S)N1c1ccccc1,26,20,-4,57*,7,-12,-16
Cc1ccc(C(=O)N2c3ccccc3OCC2C)cc1 (stereo unspecified),7,14,1,39,18,4,·
S=C(NCCc1cccc(Cl)c1)NCc1ccccc1,36,14,·,56*,30,33,34
CCC(=O)CN(Cc1cc(OC)ccc1OC)S(=O)(=O)c1ccccc1Br,28,·,·,58*,2,-34,26
CCCCN(Cc1ccccc1)S(=O)(=O)c1cc(Br)cc2c1N(C(C)=O)C(C)C2 (stereo unspecified),23,22,-1,56*,33,-29,53*
CCOc1ccccc1NC(=O)C1(S(=O)(=O)c2ccc(Cl)cc2)CC1,9,18,3,21,20,-1,·
CCOc1ccc(-c2nc(N)ncc2Oc2ccc(OC)cc2)c(O)c1,21,12,9,56*,31,-8,62*
O=C(N/N=C/c1cc(Cl)cc(Cl)c1O)c1ccncc1,2,17,88*,54*,38,-58,62*
COc1ccc(/C=C/c2c(-c3ccc(OC)cc3)oc(=O)c3cc(OC)c(OC)cc23)cc1,10,3,·,16,4,2,·
CCC(C)Sc1ccc(-c2nc3cc(C)ccn3c2NC2CCCCC2)cc1 (stereo unspecified),24,16,·,56*,32,26,47*
CCOc1ccc(C(=O)N2CCSC2=S)cc1,34,6,-1,51*,19,7,41*
NC(N)=N/N=C/c1ccc(OCc2ccccc2Cl)cc1,-7,27,16,59*,-10,28,44*
CCCCCCc1ccc(-c2ncc(N)cn2)cc1,39,32,11,53*,4,-1,41*
CCCCCCSc1cccc(-c2nc3ccc(Cl)cn3c2NCCCC)c1,·,·,·,·,·,-18,·
COC(=O)N/N=C/c1ccc(-c2ccc(Cl)cc2Cl)o1,35,49,-2,56*,39,-9,50*
Cc1cc2ccccn2c1C(=O)c1cc([N+](=O)[O-])cc([N+](=O)[O-])c1,39,12,3,56*,38,13,67*
COc1cc2oc(=O)cc(-c3ccc(-c4ccc(O)cc4)cc3)c2c(OC)c1OC,28,·,·,56*,1,-24,35
CC1(C)O[C@@H](CC(=O)O)[C@]23CO[C@H](C(=O)[C@]4(C)C2CC[C@@]2(C)[C@H](c5ccoc5)OC(=O)C5O[C@]524)[C@@H]13 (stereo partly specified),-18,-2,·,-1,0,-18,·
O=C(O)C1CCCN1S(=O)(=O)c1cccc2nsnc12 (stereo unspecified),7,10,-11,19,7,5,·
CCOc1ccccc1N1CCN(C(=S)NCc2ccc(Cl)cc2)CC1,39,9,-2,55*,35,-24,46*
COC(=O)C1=C(C)N=c2s/c(=C/c3ccoc3)c(=O)n2C1c1ccccc1 (stereo unspecified),37,13,15,50*,29,·,50*
Cc1cc(=O)n2[nH]c(Nc3cccc(Cl)c3)nc2n1,20,14,5,3,23,2,·
COc1ccc(CCCC(=O)N/N=C/c2ccc(C)cc2)cc1,31,34,8,56*,0,-19,51*
CCOc1cc2c3c(c1)C(C)CC(C)(C)N3C(=O)C2=O (stereo unspecified),27,28,0,50*,30,-7,55*
O=C(O)/C=C/c1cn(-c2ccccc2)nc1-c1cccc([N+](=O)[O-])c1,17,12,0,27,-8,-12,·
SMILES,tim10-1 inh,NALP3 yeast inh,SKKanGAS inh,tim23-1 inh,TIM10 inh,PfHsp90 set2,tim23-1 confirm
CCn1cc(CN2CCCC(CNC(=O)COc3ccccc3OC)C2)c(C)n1 (stereo unspecified),-9,18,0,0,-13,-1,·
O=S(=O)(Nc1ccc(-c2csc(-c3ccccc3)n2)cc1)c1ccccc1,22,-5,46,50*,25,71,39
Cc1ccccc1/C=N/n1c(-c2cc(-c3ccccc3)n[nH]2)n[nH]c1=S,-5,-3,7,-29,-38,23,·
COc1cccc(C(NC(C)=O)c2ccc3cccnc3c2O)c1 (stereo unspecified),1,33,30,43,-39,13,·
O=C(NNC(=O)C(c1ccccc1)c1ccccc1)c1ccccn1,26,-5,11,12,10,28,·
CC(C)(C)OC(=O)NCCc1nnc(SCC(=O)Nc2cccc(Cl)c2)o1,9,6,6,1,-2,3,·
C[C@H](CO)N1C[C@H](C)[C@@H](CN(C)C(=O)Nc2ccc3c(c2)OCO3)Oc2ccc(NC(=O)NC3CCCCC3)cc2C1=O,-8,14,·,-10,-8,0,·
Cc1cccc(C)c1NC(=O)COC(=O)/C=C/c1ccc(S(=O)(=O)N2CCOCC2)cc1,13,18,·,-1,4,-3,·
COc1ccccc1-c1sc2cc3c(cc2c1C#CC1(O)CCCCC1)OCO3,20,8,·,33,9,6,·
COC(=O)c1[nH]c(C)c(/C(O)=C2\C(=O)C(=O)N(CCN3CCOCC3)C2c2ccco2)c1C (stereo unspecified),-13,2,0,-2,-1,8,·
COc1cccc2c1C(=O)C=C(C)C2=O,27,13,8,50*,30,18,47*
COc1ccc(C2CC(=O)Oc3cc(O)ccc32)cc1 (stereo unspecified),2,·,·,57*,7,-17,46*
COc1cccc(C(=O)C(C#N)=C(SC)SC)c1,14,-7,2,60*,38,-1,77*
CS(=O)(=O)c1cnc(-c2ccccc2)nc1Sc1ccc(F)cc1,-43,6,-7,-14,-9,-28,·
Cc1cc(O)c(/C=N/OCc2ccc(Cl)cc2Cl)c(=O)o1,8,-6,-7,-1,19,-8,·
O=C(Nc1cc(Cl)ccn1)C1(c2ccccc2)CC1(Cl)Cl (stereo unspecified),32,19,39,55*,17,2,65*
O=C(COC(=O)c1ccc(F)cc1Cl)NC1CCCCCCC1,19,26,·,51*,23,-43,42*
COc1c(Br)cc(/C=N/n2c(-c3ccccc3)n[nH]c2=S)c(O)c1Br,26,16,10,62*,37,-1,60*
O=C(C=Cc1ccccc1)c1c[nH]c2ccccc2c1=O,·,·,·,·,·,17,·
CN(c1ccc(O)cc1)S(=O)(=O)c1ccc2ccccc2c1,-13,45,0,51*,2,-9,45*
Cc1ccc(-c2csc3nc(SCC(=O)Nc4ccc(Cl)c(C(=O)O)c4)[nH]c(=O)c23)cc1,1,1,1,0,21,-1,·
CCCCN(CC)S(=O)(=O)c1ccc(C(=O)Nc2nnc(CSC)o2)cc1,19,8,25,10,20,20,·
